Results from PubChem BioAssay AID1085 (Emory University Molecular Libraries Screening Center, 2008).
About 930 (0.42%) of roughly 220,000 compounds were called active. Rule as the data show it: active = inhibition above about 50%; inactive = the rest. The list comes from a sample in which actives are over-represented; it also holds similar structures and randomly drawn compounds.

Target: Glycoprotein 42 (Epstein-Barr virus (strain AG876)) (UniProt Q1HVG2)
Assay: EBV glycoprotein 42 binding blockers – biochemical, uHTS, fluorescence polarization, primary screen (AID 1085)
Details: Fluorescence polarization binding assay, mP read-out; hits give high values; tested at 21.74 µM

Chain of Glycoprotein 42 (Epstein-Barr virus (strain AG876)) (Q1HVG2 whole entry, looked up): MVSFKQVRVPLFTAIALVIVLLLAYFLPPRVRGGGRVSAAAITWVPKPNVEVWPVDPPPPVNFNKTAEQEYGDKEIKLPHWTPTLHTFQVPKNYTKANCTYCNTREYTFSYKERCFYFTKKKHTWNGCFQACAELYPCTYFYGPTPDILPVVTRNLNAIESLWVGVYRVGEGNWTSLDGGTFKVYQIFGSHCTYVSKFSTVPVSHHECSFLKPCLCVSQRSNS

inhibition, inactive:
CCO[C@H]1OC(C(=O)N2CCOCC2)=C[C@@H](c2ccc3c(c2)OCO3)[C@@H]1CCCO -9.61%
O=C(/C=C/Nc1ccc(S(=O)(=O)Nc2cnc3ccccc3n2)cc1)c1cccnc1 0.92%
COc1ccc(NC(=O)Nc2ccc3nsnc3c2)cc1 -9.53%
CC(=O)Nc1cccc(Oc2cc(C#N)c(C#N)cc2N2CCOCC2)c1 -5.04%
CCn1c(COc2ccccc2)nnc1SCC(=O)NCc1ccco1 2.39%
CN(CCN1CCOCC1)Cc1nc(-c2ccc3c(c2)OCO3)no1 -2.97%
Cc1cccc(NC(=S)NC23CN4CN(CN(C4)C2)C3)c1 -1.99%
Oc1[nH]c2ccc(Br)cc2c1N=Nc1nn[nH]n1 -11.8%
CCOc1ccc2nc(NCCNS(=O)(=O)c3ccccc3)c(C#N)cc2c1 -8.9%
COc1cc(C(CCN2CCN(c3ccccc3)CC2)c2c(OC)cc(OC)c3ccc(=O)oc23)cc(OC)c1OC (configuration not stated) -16.3%
Cc1nc2ccccc2cc1C(=O)N/N=C/c1ccc([N+](=O)[O-])cc1 -3.69%
Cn1cnc([N+](=O)[O-])c1Sc1ccccc1 -26%
CN(c1ccccc1)S(=O)(=O)c1cccc(NC(=O)Cc2c(F)cccc2Cl)c1 13.1%
O=C(Oc1c(-c2ccco2)oc2ccccc2c1=O)c1cccnc1 -4.14%
CC(C)CCN1CCN(C/C=C/c2ccco2)CC1CCO (configuration not stated) 0.69%
COc1cc(N2C(=O)CC3(CCCC3)CC2=O)cc(OC)c1OC -4.54%
COc1ccc(/C(O)=C2/C(=O)C(=O)N(CC3CCCO3)C2c2ccc(OC)c(OC)c2)cc1 (configuration not stated) -16.4%
Cc1occc1C(=O)N1CCCc2ccccc21 -1.51%
O=C(Nc1ccnc(-c2ccncc2)n1)c1cccs1 -5.75%
C/C(=N/NC(=O)CN1CCN(S(=O)(=O)c2ccc(Br)cc2)CC1)c1ccncc1 -10.4%
Cc1no[n+]([O-])c1COc1ccccc1/C=C1\NC(=S)NC1=O -22.4%
O=C(C1=C(O)C(=O)N(Cc2ccccc2)C1c1ccco1)c1ccco1 (configuration not stated) -8.71%
O=C(Nc1ccc(Cl)cc1)C1c2cccc[n+]2CC(=O)N1Cc1ccc2c(c1)OCO2 (configuration not stated) -27%

inhibition, active:
Cc1cccn2c(=O)c(/C=C3\SC(=S)N(CC(C)C)C3=O)c(NCCCOC(C)C)nc12 137%
Cc1cccc(N=Nc2c(O)[nH]c3ccc(F)cc23)c1 51.7%
CN(C(=O)COC(=O)c1cc(-c2ccco2)nc2ccccc12)C1CCS(=O)(=O)C1 (configuration not stated) 95.4%
Cc1cccc2cc3c(N)c(C(=O)N4CCCc5ccccc54)sc3nc12 88.5%
